Assay results reported in PubChem BioAssay.
For some assays here: Results with a measured potency or affinity are listed apart. Calls of active or inactive are those of the source. Unless noted, how the calls were made is not given here.

Legend:
[1] = antimalarial activity against Dd2 strain (AID 2302;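 active means growth inhibition above 50% at the single 2 µM test dose, taken to imply half-maximal potency below 2 µM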;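 further: 0% = DMSO untreated growth and 100% = chloroquine plus artemisinin killed control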); conditions: P. falciparum Dd2 in RBCs, LDH growth readout, 72 h; at 2 µM; active compounds read high
[2] = HepG2 cytotoxicity, primary screen, cytotoxicity control for P. falciparum antimalarial project, cell-based, ATP luminescence (AID 2303;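 active means inhibition above 50%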;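 further: 0% = DMSO wells and 100% = digitonin-killed cells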); conditions: HepG2 viability, 24-48 h, at 10 µM, active compounds read high
[3] = molecular target: L-lactate dehydrogenase (Plasmodium falciparum (isolate CDC / Honduras)) (UniProt Q27743); experiment: PfLDH activity inhibition – cell lysate, 3D7 strain, counter-screen for P. falciparum growth inhibition project (AID 2304);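 further: 0% = vehicle and 100% = reference inhibitor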; conditions: P. falciparum 3D7 crude extract, LDH APAD/NBT absorbance; at 2 µM; active compounds read high
L-lactate dehydrogenase (Plasmodium falciparum (isolate CDC / Honduras)), sequence (Q27743 whole entry, looked up): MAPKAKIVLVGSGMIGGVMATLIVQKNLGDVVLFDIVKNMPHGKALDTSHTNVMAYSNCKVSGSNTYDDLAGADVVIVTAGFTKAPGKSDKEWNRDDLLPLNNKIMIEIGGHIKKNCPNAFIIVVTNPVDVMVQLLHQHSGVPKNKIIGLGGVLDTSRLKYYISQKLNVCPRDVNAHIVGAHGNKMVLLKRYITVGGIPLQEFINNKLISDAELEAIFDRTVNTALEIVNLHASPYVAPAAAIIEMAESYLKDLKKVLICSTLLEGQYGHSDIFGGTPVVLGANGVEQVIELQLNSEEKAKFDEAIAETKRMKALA

[4] = inhibition of 3D7 malaria parasite growth – strain 3D7 (AID 2306);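 further: 0% = DMSO wells and 100% = chloroquine plus artemisinin control wells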; conditions: P. falciparum 3D7 erythrocytic growth, LDH absorbance, 72 h; at 2 µM; active compounds read high
[5] = molecular target: Calcium-dependent protein kinase 1 (Plasmodium falciparum (isolate 3D7)) (UniProt P62344); experiment: PfCDPK1 kinase inhibitors, biochemical, TCAMS library (AID 1159585; cut-off not given, nearly all actives have IC50 up to about 0.98 µM;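 further: inhibitors leave more ATP so luminescence rises with inhibition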); conditions: recombinant PfCDPK1, Kinase-Glo ATP depletion luminescence
Calcium-dependent protein kinase 1 (Plasmodium falciparum (isolate 3D7)), sequence (P62344 whole entry, looked up): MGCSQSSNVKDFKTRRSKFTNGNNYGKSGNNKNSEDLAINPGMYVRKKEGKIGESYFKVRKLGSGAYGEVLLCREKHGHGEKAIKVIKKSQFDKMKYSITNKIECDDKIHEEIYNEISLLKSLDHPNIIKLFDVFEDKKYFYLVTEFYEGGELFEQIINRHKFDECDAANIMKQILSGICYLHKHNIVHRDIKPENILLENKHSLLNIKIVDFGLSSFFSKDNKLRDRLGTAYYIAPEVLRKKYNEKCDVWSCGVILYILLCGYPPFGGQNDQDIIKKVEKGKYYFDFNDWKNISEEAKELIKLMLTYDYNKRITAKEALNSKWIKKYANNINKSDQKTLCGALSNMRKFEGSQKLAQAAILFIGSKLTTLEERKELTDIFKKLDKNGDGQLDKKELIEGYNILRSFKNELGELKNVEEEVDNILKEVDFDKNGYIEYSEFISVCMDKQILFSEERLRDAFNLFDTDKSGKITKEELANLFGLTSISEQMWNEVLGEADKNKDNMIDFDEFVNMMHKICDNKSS

[6] = molecular target: Plasmodium falciparum protein kinase 6 (PK6, PF3D7_1337100) (UniProt Q8IDW1); experiment: PfPK6 kinase inhibitors, biochemical, TCAMS library (AID 1159586); conditions: recombinant PfPK6, Kinase-Glo ATP depletion luminescence
Plasmodium falciparum protein kinase 6 (PK6, PF3D7_1337100), sequence (Q8IDW1 1-305): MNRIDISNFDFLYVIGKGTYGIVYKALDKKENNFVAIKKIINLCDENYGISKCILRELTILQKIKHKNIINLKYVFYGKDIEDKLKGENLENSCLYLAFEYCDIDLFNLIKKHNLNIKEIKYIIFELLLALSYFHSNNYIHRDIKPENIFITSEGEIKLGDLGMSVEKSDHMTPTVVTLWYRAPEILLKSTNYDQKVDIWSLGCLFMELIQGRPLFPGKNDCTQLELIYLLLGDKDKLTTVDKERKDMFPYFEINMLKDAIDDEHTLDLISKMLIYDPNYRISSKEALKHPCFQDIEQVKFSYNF

[7] = molecular target: Protein kinase 7 (PK7), Plasmodium falciparum 3D7 (PF3D7_0213400) (UniProt Q7YTF7); experiment: inhibition of Plasmodium PK7 catalytic activity – biochemical, TCAMS antimalarial set, Kinase-Glo luminescence (AID 1159587); conditions: recombinant PfPK7, Kinase-Glo ATP depletion luminescence
Protein kinase 7 (PK7), Plasmodium falciparum 3D7 (PF3D7_0213400), sequence (Q7YTF7 1-343): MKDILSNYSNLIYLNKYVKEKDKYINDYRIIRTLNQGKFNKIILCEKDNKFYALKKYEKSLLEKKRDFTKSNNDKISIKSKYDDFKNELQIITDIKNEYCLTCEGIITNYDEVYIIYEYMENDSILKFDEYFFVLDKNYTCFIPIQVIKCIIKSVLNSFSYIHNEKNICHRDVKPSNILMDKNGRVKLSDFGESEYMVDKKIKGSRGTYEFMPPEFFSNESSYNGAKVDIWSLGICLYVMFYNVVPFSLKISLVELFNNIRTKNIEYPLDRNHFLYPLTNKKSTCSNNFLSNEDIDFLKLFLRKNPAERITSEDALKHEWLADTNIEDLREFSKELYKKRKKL

[8] = molecular target: Calcium-dependent protein kinase 4 (Plasmodium falciparum (isolate 3D7)) (UniProt Q8IBS5); experiment: PfCDPK4 kinase inhibitors, biochemical, TCAMS library (AID 1159588; cut-off not given, nearly all actives have IC50 up to about 0.91 µM); conditions: recombinant PfCDPK4, Kinase-Glo ATP depletion luminescence
Calcium-dependent protein kinase 4 (Plasmodium falciparum (isolate 3D7)), sequence (Q8IBS5 whole entry, looked up): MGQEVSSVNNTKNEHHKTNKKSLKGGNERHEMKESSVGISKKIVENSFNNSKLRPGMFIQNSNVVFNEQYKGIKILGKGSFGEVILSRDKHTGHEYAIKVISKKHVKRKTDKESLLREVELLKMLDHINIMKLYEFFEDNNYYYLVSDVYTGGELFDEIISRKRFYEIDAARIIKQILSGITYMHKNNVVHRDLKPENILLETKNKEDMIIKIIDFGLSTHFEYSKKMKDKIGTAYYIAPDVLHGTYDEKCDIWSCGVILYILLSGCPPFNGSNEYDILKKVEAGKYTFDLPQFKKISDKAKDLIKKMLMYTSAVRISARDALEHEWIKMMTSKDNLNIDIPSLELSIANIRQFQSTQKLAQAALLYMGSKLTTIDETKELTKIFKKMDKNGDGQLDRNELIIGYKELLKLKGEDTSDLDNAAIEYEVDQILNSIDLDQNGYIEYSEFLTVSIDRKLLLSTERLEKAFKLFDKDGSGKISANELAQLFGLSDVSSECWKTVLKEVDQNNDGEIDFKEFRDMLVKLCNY

CCCCCCCCc1c(C)[nH]c(C)c(C#N)c1=O
active: growth inhibition [1] 96% | growth inhibition [4] 97%
inactive: inhibition [2] 0% | inhibition [3] 4% | outcome [5] | outcome [6] | outcome [7] | outcome [8]

CCN(CC)CCN(Cc1ccc(-c2ccc(C(F)(F)F)cc2)cc1)C(=O)Cn1c(CCc2cccc(F)c2F)cc(=O)c(C)c1C
active: growth inhibition [1] 87% | growth inhibition [4] 97%
inactive: inhibition [2] 35% | inhibition [3] -4% | outcome [5] | outcome [6] | outcome [7] | outcome [8]

COc1cc(C)nc2ccc(NC(=O)c3cc([N+](=O)[O-])cc([N+](=O)[O-])c3)cc12
active: growth inhibition [1] 94% | growth inhibition [4] 102%
inactive: inhibition [2] -2% | inhibition [3] 2% | outcome [5] | outcome [6] | outcome [7] | outcome [8]

CCN1CCC(N(Cc2ccc(-c3ccc(C(F)(F)F)cc3)cc2)C(=O)Cn2c(SCc3cccc(F)c3F)cc(=O)c3ccccc32)C1 (configuration not stated)
active: growth inhibition [1] 91% | growth inhibition [4] 90%
inactive: inhibition [2] 42% | inhibition [3] 5% | outcome [5] | outcome [6] | outcome [7] | outcome [8]
